Hits are enriched below; roughly 0.47% of the tested compounds scored in any of these assays.
UDG counter: counter-screen for AID inhibitors: uracil-DNA glycosylase inhibition; FRET deamination/UDG coupled assay, UDG read, 4 h; Potency, µM (series often up to 115 µM), for inactives: top-dose activity change, negative = inhibition, usual class: inhibitors; hit rate 0.14% among 91,000; AID 1347430; further: nearly all actives have a fitted effect of over 65% in size
AID inhibitor: inhibitors of human activation induced cytidine deaminase | Q9GZX7 | AID deamination FRET fluorescence, UDG-coupled, 4 h | Potency, µM (series often up to 115 µM), actives largely listed as inhibitors | hit rate 0.32% among 91,000 | AID 1347428; further: nearly all actives have a fitted effect of over 25% in size
Target sequence (Q9GZX7 whole entry, looked up): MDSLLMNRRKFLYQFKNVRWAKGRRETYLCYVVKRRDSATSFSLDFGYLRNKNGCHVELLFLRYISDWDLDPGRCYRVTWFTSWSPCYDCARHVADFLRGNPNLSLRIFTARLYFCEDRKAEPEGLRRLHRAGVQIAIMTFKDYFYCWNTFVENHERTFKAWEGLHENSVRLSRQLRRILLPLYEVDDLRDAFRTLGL
The depositor's hits bear a star; i = inactive; ? = inconclusive; [ ] = remark or other dose. The call rests on the fitted dose curve; in most records, active means well fitted curve in the direction sought with a large enough effect; inconclusive means small, poorly fitted or top-dose-only effect, or another doubt; inactive means no such curve, though single readings can be large; an effect the other way counts as inactive or inconclusive. On the % scale 0 is the no-effect control and ±100 the full control effect; potency means the concentration at half of the fitted maximal effect.

SMILES | UDG counter | AID inhibitor
CC(C)(C)c1ccc(C(=S)NCCC2=CCCCC2)cc1 | -4.0% | i
O=C(Cc1n[nH]c(=O)c2ccccc12)Nc1ccc(S(=O)(=O)N2CCCC2)cc1 | -18.9% | 39.8µM*
CCCCNC(=O)c1cnn2c(C)c(Cc3c(C)cc(C)cc3C)c(C)nc12 | -27.6% | ?
COc1ccccc1NC(=O)C1CCN(c2nccnc2Sc2ccc(C)cc2)CC1 | ? | i
Nc1nccnc1C(=O)NCC(=O)NC1CC1 | 3.1% | i
O=C(CN1CCOCC1)N1CCCN(S(=O)(=O)c2ccccc2)C1c1ccccc1 (stereo unspecified) | 22.3% | i
COc1ccc2nc(/C=C/c3cccc(F)c3)sc2c1 | -3.7% | i
COc1ccccc1C(=O)Nc1ccc(OCc2cc(=O)n3cccc(C)c3n2)cc1 | 9.0% | i
O=C(NCC(c1cccnc1)N1CCc2ccccc21)c1ccc(Cl)cc1 (stereo unspecified) | -11.5% | ?
N#CCCN(CCC#N)C(=O)C1CCN(C(=O)c2cccs2)CC1 | 1.5% | i
Cc1nc2c(C(=O)NCc3ccccc3)cnn2c(C)c1Cc1ccc(F)cc1 | -22.3% | ?
CC(=O)N1CCc2c(sc3c2c(=O)n(-c2ccccc2Cl)c(=O)n3Cc2cccc(C)c2)C1 | ? | 35.5µM*
CCOc1ccc(-n2c(C)nc3cc(C(=O)NCCC4=CCCCC4)ccc32)cc1 | 0.1% | i
CCCCCCCCCOc1cccc(CNc2cccc3ccccc23)c1 | -26.3% | ?
CC(C(=O)Nc1c(F)cccc1F)N1CCN(c2ccc(O)cc2)CC1 (stereo unspecified) | 5.6% | i
COCC(=O)n1nc(NCc2ccccc2Cl)nc1NCc1ccccc1Cl | 4.5% | i
O=C(c1ccc2c(Cl)c3c(nc2c1)CCCC3)N1CCN(c2cccc(C(F)(F)F)c2)CC1 | 1.0% | i
COc1cc(C#N)ccc1OCc1cccc(COc2ccc(C#N)cc2OC)c1 | 1.1% | i
CCSc1nc2sc3c(c2c(=O)n1-c1ccc(C)c(Cl)c1)CCN(C(C)=O)C3 | ? | i
CCN(CC)CCCNc1oc(/C=C/c2cccs2)nc1C#N | 2.7% | i
O=C(CSc1ncnc2ccccc12)Nc1ccc(F)cc1 | -4.7% | i
Cn1c(=O)c2c(-c3ccccc3)n3c(c2n(C)c1=O)C(c1cc(Cl)ccc1O)Nc1ccccc1-3 (stereo unspecified) | ? | i
OC(COc1ccccc1F)CN(Cc1ccccc1)CC(O)COc1ccccc1F (stereo unspecified) | -20.1% | i
O=C(c1ccc2c(Cl)c3c(nc2c1)CCCC3)N1CCN(c2cccc(Cl)c2)CC1 | -14.1% | 14.1µM*
CCCOc1ccc(-c2nn(-c3ccccc3)cc2C2NC(=O)NC(C)=C2C(=O)OCC)cc1 (stereo unspecified) | 89.1µM* | ?
SMILES | UDG counter | AID inhibitor
COc1ccc(-c2c(C#N)c(SCC(=O)Nc3ccccc3C)nc(C)c2C(=O)Nc2ccc(Cl)cc2)cc1 | ? | i
COc1cc(C2CC(=O)Nc3n[nH]c(Nc4ccccc4)c32)cc(OC)c1OC (stereo unspecified) | -2.1% | i
O=C(c1ccc2c(Cl)c3c(nc2c1)CCCC3)N1CCN(c2ccc(Cl)cc2)CC1 | 0.6% | i
COc1ccc(N(C)C(=O)c2cc3c(s2)-c2ccccc2OC3)cc1 | -8.6% | 44.7µM*
COc1ccc(NC(=O)Nc2cn(CC(C)C)c(=O)c3ccccc23)c(OC)c1 | -18.3% | i
CCc1ccc(C(=O)c2cn(Cc3ccc(F)cc3)c3cc(OC)c(OC)cc3c2=O)cc1 | -24.1% | 35.5µM*
Cc1nc2c(-c3ccccc3)c(C)[nH]n2c(=O)c1Cc1ccc(C(C)C)cc1 | 79.4µM* | i
Cc1ccc(Cl)cc1NC(=O)Nc1nnc(N(C)Cc2ccccc2)s1 | 89.1µM* | i
CCc1ccc(OCCCSc2nc(-c3ccc(C(C)(C)C)cc3)nc3cc(=O)[nH]n23)cc1 | -22.2% | 79.4µM*
CC1(C)CCC2=C(O1)c1ccccc1C(=O)C2=O | -12.2% | 7.94µM*
Cc1cc(/C=C/C(=O)c2cccs2)cc(C)c1O | 9.8% | i
C=Cc1ccc(CSc2nc(-c3ccc(C)cc3)nc3c2Cc2c(CO)cnc(C)c2O3)cc1 | 5.7% | 31.6µM*
COc1ccc(-c2c3c(=O)n(C)c(=O)n(C)c3c3n2-c2ccccc2NC3c2ccccc2OC)cc1 (stereo unspecified) | 79.4µM* | ?
CN1C(=O)Cc2cc(S(=O)(=O)CCC(=O)N3CCN(c4ccccc4F)CC3)ccc21 | ? | i
CC(C)c1ccc(C(C)NC(=O)c2ccc(C(F)(F)F)nc2)cc1 (stereo unspecified) | -14.4% | i
CCOc1ccc(-n2c(C)nc3cc(C(=O)NCc4ccc(C)cc4)ccc32)cc1 | -14.8% | 31.6µM*
COC(=O)c1cccc(NC(=O)CN2CCN(c3oc(-c4ccco4)nc3C#N)CC2)c1 | 1.9% | i
COC(=O)c1[nH]c2ccccc2c1NC(=O)CCC1CCCC1 | 10.3% | i
CC(=O)N1CCN(c2ncnc3c2c(-c2ccccc2)cn3-c2cccc(C)c2)CC1 | 79.4µM* | ?
Cc1ccc2nc(Cl)c3cc(C(=O)N4CCCC(C)C4)sc3c2c1 (stereo unspecified) | -24.2% | 39.8µM*
CCc1c(C)sc(NC(=O)c2ccccc2C)c1C#N | 1.0% | i
CCCCN(C)C(=O)C1CCN(C(=O)/C=C/c2c(Cl)cccc2Cl)CC1 | 4.8% | i
O=C(Nc1ccc(CSc2ccccc2)cc1)c1ccc(F)cc1 | -4.4% | i
COc1c(Cl)cc(C(=O)N(Cc2ccc(C)o2)C2CCS(=O)(=O)C2)cc1Cl (stereo unspecified) | 89.1µM* | i
NC(=S)Nc1cccc2ncccc12 | -1.9% | i
SMILES | UDG counter | AID inhibitor
Cc1ccc(C)c(NCc2nnc(-c3ccc(Br)cc3)o2)c1 | -1.1% | i
COc1ccc(C)cc1NC(=O)c1cc(-c2ccc(C)o2)nc2ccccc12 | 3.0% | i
COc1cccc(CSC2=NS(=O)(=O)c3ccccc3N2Cc2ccccc2)c1 | -2.9% | i
CN(c1ccccc1)S(=O)(=O)c1ccc(C(=O)OCn2nnc3ccccc3c2=O)cc1 | -5.9% | i
Cc1ccc(C(=O)Nc2cc3c(cc2SCc2ccco2)n(C)c(=O)n3C)cc1 | -11.4% | i
C=C(C)C1CCC2(COC(=O)CCC(=O)O)CC[C@]3(C)C(CCC4[C@@]5(C)CCC(OC(=O)CCC(=O)O)C(C)(C)C5CC[C@]43C)C12 (stereo partly specified) | 8.3% | 28.2µM*
COc1ccc(S(=O)(=O)Cc2ccc(C(=O)N3CCN(c4cc(C)ccc4C)CC3)o2)cc1 | 89.1µM* | ?
Cc1ccc(S(=O)(=O)N2CCn3cccc3C2c2ccccc2)cc1 (stereo unspecified) | 89.1µM* | i
C=C(C)[C@@H]1CCC2(COC(C)=O)CC[C@]3(C)C(CCC4[C@@]5(C)CCC(=O)C(C)(C)C5CC[C@]43C)C12 (stereo partly specified) | -5.0% | i
O=C(O)c1c(-c2ccccc2)oc2ccc(OCc3c(F)cccc3Cl)cc12 | -16.3% | 79.4µM*
CCOc1ccc(NC(=O)CN(C)S(=O)(=O)c2ccc3c(c2)c(=O)n(C)c(=O)n3C)cc1 | -12.1% | 22.4µM*
CCOc1ccc(NC(=O)CSc2nc(-c3ccc(OC)cc3)nc3c2Cc2c(CO)cnc(C)c2O3)cc1 | 1.8% | i
O=C(c1cc2ccccc2oc1=O)N1CCCN(Cc2ccccc2)CC1 | -1.4% | i
COCCN(Cc1cc2ccc(C)cc2[nH]c1=O)C(=O)c1cccc(OC)c1 | 5.3% | i
Oc1ccc(NCc2ccc(OCc3ccccc3)cc2)cc1 | -22.6% | 2.82µM*
Cc1ccccc1/C=C(/C#N)c1nc2ccccc2s1 | -19.5% | i
CCOc1ccccc1Oc1coc2cc(OC(=O)c3ccccc3F)ccc2c1=O | 10.8% | i
NCC(O)c1ccc(O)c(O)c1 (stereo unspecified) | -1.7% | i
Cc1cc(S(=O)(=O)C(CNC(=O)COc2ccccc2)c2cccs2)ccc1F (stereo unspecified) | 0.4% | i

Assay outcomes deposited in PubChem BioAssay by National Center for Advancing Translational Sciences (NCATS).
